Screening results: PubChem BioAssay, National Center for Advancing Translational Sciences (NCATS)
A selection: hits, their analogues and other compounds. The true share with any hit is near 8.2%.
KB-3-1 tox = KB-3-1 parental cell cytotoxicity | KB-3-1 viability, CellTiter-Glo ATP luminescence, 72 h | Potency, µM (top dose mostly 46.1 µM), hits mostly cytotoxic | 1.4% of 400,000 active; further: on the % scale 0 is the no-effect control and ±100 the full control effect; nearly all actives have a fitted effect of over 60% in size
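KB-3-1 cells, DMEM (no phenol red) + 10% FBS; compound by pin transfer, 72 h, 37 °C. Readout: CellTiter-Glo luminescence after 10 min. Data normalized, curve-fitted.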
ELG1 repair inh = blocks ELG1-dependent DNA repair in HEK293T cells. Potency, µM (series often up to 46.1 µM), for the others: at the highest dose activity change, negative = inhibition, actives largely listed as inhibitors. 2.3% of 330,000 active. HEK293T ELG1-luciferase reporter, luminescence, 16 h; DNA damage induced by 5-fluorouridine; further: on the % scale 0 is the no-effect control and ±100 the full control effect; nearly all actives have a fitted effect of over 55% in size
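In this reporter screen, reduction of luminescence relative to DMSO vehicle indicated activity. Compounds and 5-fluorouridine were added together to 2,000 cells per well, incubated for 16 hr at 37 °C, then developed with ONE-Glo.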
MCF10A rerep = inducers of DNA re-replication in MCF 10A breast cells; MCF 10A DNA re-replication, Hoechst nuclear intensity, 48 h; Potency, µM (highest dose often 46.1 µM), for the others: at the top dose activity, positive = re-replication, usual class: activators; 2.9% of 350,000 active; further: % of control where 0% means no effect; nearly all actives have a fitted effect of over 50% in size
KB-V1 MDR tox = kills drug-selected multidrug resistant KB-V1 cells. KB-V1 MDR cells viability, CellTiter-Glo, 72 h. Potency, µM (titrated, usually from 46.1 µM), hits mostly cytotoxic. 3.4% of 400,000 active; further: on the % scale 0 is the no-effect control and ±100 the full control effect; nearly all actives have a fitted effect of over 60% in size
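Potencies derive from concentration-effect curves fitted to normalized luminescence (CellTiter-Glo) of KB-V1 cells treated for 72 h at 37 degrees C in phenol-red-free DMEM containing 10% FBS.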
SW480 rerep = inducers of DNA re-replication in SW480 colon cancer cells. SW480 DNA re-replication, Hoechst DNA content imaging, 48 h. Potency, µM (titrated, usually from 46.1 µM), for the others: at the top dose re-replication activation, hits mostly activators. 1.8% of 340,000 active; further: % of control where 0% means no effect; nearly all actives have a fitted effect of over 55% in size
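SW480 cells exposed to compounds for 48 hr at 37 C, 5% CO2, then Hoechst-stained 40 min. Nuclear DNA content imaged by fluorescence scanning (405 nm excitation, 500-530 nm emission); re-replication scored as increased high-intensity nuclei.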
* = called active by the depositor; [ ] = another dose, or the depositor's remark. The call rests on the fitted dose curve; in most records, active means well fitted curve in the direction sought with a large enough effect; inconclusive means small, poorly fitted or top-dose-only effect, or another doubt; inactive means no such curve, though single readings can be large; an effect the other way counts as inactive or inconclusive. Potency means the concentration at half of the fitted maximal effect.

`Fc1ccc(-n2cc(-c3ccccc3)[n+]3c2SCC3)cc1` gave KB-3-1 tox inconclusive, ELG1 repair inh -23.5%, MCF10A rerep 15.0%, KB-V1 MDR tox inactive and SW480 rerep inconclusive.
`Cc1ccc([N+](=O)[O-])cc1NC(=S)NC(=O)CC(C)(C)C` gave KB-3-1 tox inactive, ELG1 repair inh 7.9%, MCF10A rerep -3.6%, KB-V1 MDR tox 18.4µM* and SW480 rerep 5.8%.
Screening O=C1Nc2ccccc2-n2nnnc2C1N1CCN(C(=O)C2CCCO2)CC1 (stereo not drawn) returned KB-3-1 tox inactive and KB-V1 MDR tox inactive.
Screening CCC1=Nc2cc(C(=O)NCc3ccco3)ccc2Sc2ccc(C)cc21 returned KB-3-1 tox inconclusive, ELG1 repair inh 15.7%, MCF10A rerep 1.46µM*, KB-V1 MDR tox 0.164µM* and SW480 rerep 1.03µM*.
For COc1ccc2nccc(/C=C/c3ccnc4ccc(OC)cc34)c2c1 the results were KB-3-1 tox inactive, ELG1 repair inh -13.9%, MCF10A rerep 14.6µM*, KB-V1 MDR tox inactive and SW480 rerep 23.1µM*.
For CCN(C(=O)CSc1nc2ccccc2n1Cc1ccc(C(=O)OC)cc1)c1ccccc1 the results were KB-3-1 tox inactive and KB-V1 MDR tox inactive.
For Cc1ccc(NC(=O)/C=C/C(=O)O)c([N+](=O)[O-])c1 the results were KB-3-1 tox inactive, ELG1 repair inh inconclusive, MCF10A rerep -4.1%, KB-V1 MDR tox inactive and SW480 rerep 1.3%.
Screening O=C1N/C(=N\N=C\c2cccs2)SC1Cc1cccc(Cl)c1 (stereo not drawn) returned KB-3-1 tox inconclusive, ELG1 repair inh -8.3%, MCF10A rerep 2.91µM*, KB-V1 MDR tox inconclusive and SW480 rerep inconclusive.
For Cc1ccc(-n2nc3c(N4CCC(C(=O)NCCc5ccccc5C)CC4)nnc(C)c3c2C)cc1 the results were KB-3-1 tox inconclusive, ELG1 repair inh 11.6%, MCF10A rerep 23.1µM*, KB-V1 MDR tox inconclusive and SW480 rerep 9.5%.
For CCOC(=O)c1sc2nc(CC(=O)OC)nc(NCC(=O)OC)c2c1C the results were KB-3-1 tox inactive, ELG1 repair inh inconclusive, MCF10A rerep -0.2%, KB-V1 MDR tox inactive and SW480 rerep -2.7%.
Screening COc1cccc(C(=O)Oc2cc3c4c(c2)C(C)=CC(C)(C)N4C(=O)C3=O)c1 returned KB-3-1 tox inactive, ELG1 repair inh inconclusive, MCF10A rerep inconclusive, KB-V1 MDR tox inactive and SW480 rerep 4.11µM*.
For N#CC1=C(N)NC(SCc2ccccc2)=C(C#N)C12CCCC2 the results were KB-3-1 tox inconclusive, ELG1 repair inh inconclusive, MCF10A rerep 18.4µM*, KB-V1 MDR tox inconclusive and SW480 rerep inconclusive.
For N#CCCn1cc(/C=C2\NC(=S)N(c3ccccc3)C2=O)c(-c2ccc(-c3ccccc3)cc2)n1 the results were KB-3-1 tox inconclusive, ELG1 repair inh 0.0%, MCF10A rerep 5.8µM*, KB-V1 MDR tox inactive and SW480 rerep inconclusive.
For O=C(O)c1ccc(-n2ncc(Cl)c(Cl)c2=O)cc1 the results were KB-3-1 tox inactive and KB-V1 MDR tox inconclusive.
For CN(c1ccccc1)c1nc(N2CCCC2)nc(-n2ccnc2)n1 the results were KB-3-1 tox inactive, ELG1 repair inh inconclusive, MCF10A rerep inconclusive, KB-V1 MDR tox inactive and SW480 rerep -8.6%.
`COC(=O)c1cc(=O)nc(NN=Cc2ccc(C)cc2)s1` gave KB-3-1 tox inactive and KB-V1 MDR tox inactive.
CCOC(=O)c1c(NC(=O)c2ccoc2C)sc2c1CCC2 was read as KB-3-1 tox inactive, ELG1 repair inh -5.4%, MCF10A rerep inconclusive, KB-V1 MDR tox 20.6µM* and SW480 rerep 5.9%.
For CN(C)CCNC(=O)c1cc2c(s1)-c1ccc(Cl)cc1SC2 the results were KB-3-1 tox inconclusive, ELG1 repair inh inconclusive, MCF10A rerep 20.6µM*, KB-V1 MDR tox inactive and SW480 rerep inconclusive.
Screening c1ccc(CNc2nc3ccccc3n2CCN2CCOCC2)nc1 returned KB-3-1 tox inactive, ELG1 repair inh 4.6%, MCF10A rerep 23.1µM*, KB-V1 MDR tox inactive and SW480 rerep inconclusive.
For Cc1ccc(-c2n[nH]c(=S)n2C)cc1 the results were KB-3-1 tox inconclusive, ELG1 repair inh 8.0%, MCF10A rerep -1.9%, KB-V1 MDR tox 16.4µM* and SW480 rerep -7.2%.
For Cc1cc(C)c(O)c(-c2n[nH]c3c2C(c2cccc(O)c2)N(Cc2ccco2)C3=O)c1 (stereo not drawn) the results were KB-3-1 tox inactive, ELG1 repair inh inconclusive, MCF10A rerep inconclusive, KB-V1 MDR tox inactive and SW480 rerep 24.1%.
Screening O=C(CN(Cc1ccccc1)C(=O)CCl)c1cccc(Br)c1 returned KB-3-1 tox inconclusive, ELG1 repair inh inconclusive, MCF10A rerep inconclusive, KB-V1 MDR tox inactive and SW480 rerep inconclusive.
For COc1ccc(NS(=O)(=O)c2ccc3c(c2)n(C)c(=O)n3C)cc1 the results were KB-3-1 tox inactive, ELG1 repair inh inconclusive, MCF10A rerep 5.8µM*, KB-V1 MDR tox inactive and SW480 rerep 2.5%.
For Cc1ccc(OCCOCCn2cnc3ccccc3c2=O)c([N+](=O)[O-])c1 the results were KB-3-1 tox inactive, ELG1 repair inh -0.1%, MCF10A rerep -11.7%, KB-V1 MDR tox inconclusive and SW480 rerep -4.1%.
`COc1ccc(CN2C(=O)C(CC(=O)NCc3ccco3)CC(C(=O)N(C(C)C)C(C)C)=C2C)cc1` (stereo not drawn) gave KB-3-1 tox inactive and KB-V1 MDR tox inactive.
Screening C=CCNc1nc2cc(-c3ccccc3C)sc2c(=O)n1C returned KB-3-1 tox 20.6µM* and KB-V1 MDR tox inconclusive.
Screening CS(=O)(=O)N1CCN(c2ccccc2NC(=O)c2ccc3c(c2)OCCO3)CC1 returned KB-3-1 tox inactive, ELG1 repair inh -16.6%, MCF10A rerep -0.8%, KB-V1 MDR tox inactive and SW480 rerep 16.4%.
For Cc1cccc(Nc2nc(N)c(C#N)c(CC#N)c2C#N)c1 the results were KB-3-1 tox inactive, ELG1 repair inh 0.8%, MCF10A rerep inconclusive, KB-V1 MDR tox inactive and SW480 rerep -2.3%.
